Measured values: PubChem BioAssay (Tox21)
Calls of active or inactive are those of the source. Calls come from the whole dose curve; as a rule, active = well fitted curve in the direction sought with a large enough effect in the repeat runs; inconclusive = weak or mixed curves; inactive = flat fitted curve, though single readings scatter.

Assay: qHTS assay to test for compound auto fluorescence at 590 nm (red) in HEK293 cells (AID 720679)
Conditions: red autofluorescence 540/590 nm; series mostly up to 91.3 µM; fluorescence, % of fluorescent control: at the top concentration
Text: National Center for Advancing Translational Sciences [NCATS]
NIH Chemical Genomics Center [NCGC]
U.S. Environmental Protection Agency [EPA]
National Institutes of Environmental Health Sciences [NIEHS]
National Toxicology Program [NTP]
U.S. Food and Drug Administration [FDA]
Compound auto fluorescence often interferes with screening of the compound library against various biological targets and signaling pathways. Some of these compounds may have fluorophoric properties. Such properties may interfere with the assay outputs resulting in false positives and/or negatives. To decrease such complications and ensure the compound activities are relevant in terms of biological response, the Tox21 10K compound library was screened for auto fluorescence.
From the fluorophores used as reporter signals in our screening assays, the auto fluorescence equivalencies of compounds against three fluorophores have been evaluated: Triamterene, Fluorescein and Rose Bengal sodium for blue, green and red fluorescence, respectively. The fluorescence intensities were measured using Excitation/Emission wavelengths at 405/460nm, 485/535nm and 540/590nm for blue, green and red labels, respectively. This assay includes the red fluorescence data.
Tox21 Assay Protocol Summary:
2,000 HEK293 cells in 5 uL of culture medium containing 10% dialyzed FBS per well were dispensed into black wall/clear bottom 1536-well plates using a Multidrop Combi Dispenser (Thermo Scientific). The assay plates were incubated for 4-5 hr at 37C to allow cell attachment to the well bottom, followed by the transfer of 23 nL compound or DMSO vehicle by a pintool work station (Kalypsys, San Diego, CA). After the assay plates were incubated overnight at 37C and 5% CO2, fluorescence intensities in the assay plates were measured by an Envision (PerkinElmer, Shelton, CT) plate reader using three labels for measuring blue, green and red fluorescence at […] 460, 535 and 590nm respectively.
% is set by controls: 0 for no effect and ±100 for the full control effect.

Row | SMILES | fluorescence, % of fluorescent control | outcome
1 | CC(=O)NC1(c2cccc(F)c2)CCN(CC[C@@]2(c3ccc(Cl)c(Cl)c3)CN(c3ccccc3)C(=O)CO2)CC1 | 0.156% (inactive) | 
2 | NC1[C@H]2CN(c3nc4c(cc3F)c(=O)c(C(=O)O)cn4-c3ccc(F)cc3F)C[C@@H]12 (stereo not given in full) | -0.298% [at 46 µM] (inactive) | 
3 | CCCCCC[C@@H](O)C/C=C\CCCCCCCC(=O)OCC(O)CO (stereo not given in full) | 0.057% (inactive) | 
4 | COc1ccccc1N1CCN(CC(O)COc2cccc3ccccc23)CC1 (stereo not given) | 0.105% [at 46 µM] (inactive) | 
5 | C1COC1 | 0.123% (inactive) | 
6 | Cc1cccc(N(C)C(=S)Oc2ccc3c(c2)CCC3)c1 | -0.0283% [at 46 µM] (inactive) | 
7 | C[C@@H](O)[C@H]1C(=O)N2C(C(=O)O)=C([C@H]3CCCO3)S[C@H]12 | -0.045% [at 46 µM] (inactive) | 
8 | CC(=O)[C@H]1[C@H](C#N)C[C@H]2[C@@H]3CC=C4C[C@@H](O)CC[C@]4(C)[C@H]3CC[C@@]21C | -0.0023% (inactive) | 
9 | Cc1c(C)c2c(c(C)c1OC(=O)CCC(=O)OCCO)CC[C@@](C)(CCC[C@H](C)CCC[C@H](C)CCCC(C)C)O2 | 0.0791% [at 46 µM] (inactive) | 
10 | O=C1c2ccccc2C(=O)C1c1nc2ccccc2c(Br)c1O | 0.318% (inactive) | 
11 | Nc1cccc2c1CN(C1CCC(=O)NC1=O)C2=O (stereo not given) | -0.0192% [at 46 µM] (inactive) | 
12 | CC1CC(OC(=O)C(O)c2ccccc2)CC(C)(C)N1C (stereo not given) |  | inactive
13 | CC(C)C=O | 0.534% [at 95.7 µM] (inactive) | 
14 | Brc1cc(Br)c(Oc2cc(Br)c(Br)cc2Br)cc1Br | 0.11% [at 46 µM] (inactive) | 
15 | Cc1cc(=O)c2c(O)c3c(O)cc(=O)c4c3c3c(cc(O)c1c23)C(C)(C)C=4O | 2.77% [at 46 µM] (inactive) | 
16 | CCCCCCCC/C=C\CCCCCCCCCCCC(=O)O | -0.7% [at 95.7 µM] (inactive) | 
17 | O[C@@H]1CO[C@H]2[C@@H]1OC[C@@H]2O | -0.158% [at 46 µM] (inactive) | 
18 | Cc1ccccc1N=C(N)Nc1ccccc1C | 0.595% (inactive) | 
19 | CC(=O)c1ccc([N+](=O)[O-])cc1 | -0.679% (inactive) | 
20 | O=C(/C=C/c1ccccc1)OCCc1ccccc1 | -0.749% (inactive) | 

Row | SMILES | fluorescence, % of fluorescent control | outcome
21 | CCCCCCCCCCC(=O)O | -0.0202% [at 95.7 µM] (inactive) | 
22 | O=C=Nc1cccc(C(F)(F)F)c1 | 0.0764% (inactive) | 
23 | CCCCCC#CC(=O)OC | 0.15% (inactive) | 
24 | CO/N=C(/C(=O)N[C@@H]1C(=O)N2C(C(=O)O)=C(COC(N)=O)CS[C@H]12)c1ccco1 |  | inactive
25 | CCCCCCCCOc1ccc(C(=O)O)cc1 | -0.473% (inactive) | 
26 | C=C(C)C(=O)OCCOCCOC(=O)C(=C)C | 0.263% (inactive) | 
27 | O=C(O)C[C@H](NC(=O)OCc1ccccc1)C(=O)O | -0.105% (inactive) | 
28 | C[C@H]1c2cccc(O)c2C(O)=C2C(=O)[C@]3(O)C(O)=C(C(N)=O)C(=O)[C@@H](N(C)C)[C@@H]3[C@@H](O)[C@@H]21 | -0.352% [at 46 µM] (inactive) | 
29 | CC(=O)Nc1ccc(C)cc1C | -0.743% (inactive) | 
30 | c1ccc(C[n+]2cccc3ccccc32)cc1 | -0.252% (inactive) | 
31 | COC(=O)C1=C(C)NC(C)=C(C(=O)O[C@@H]2CCCN(Cc3ccccc3)C2)[C@@H]1c1cccc([N+](=O)[O-])c1 | -0.166% [at 46 µM] (inactive) | 
32 | CC1=C(Br)C(=O)C(Br)=C/C1=C(/c1ccccc1S(=O)(=O)O)c1cc(Br)c(O)c(Br)c1C | -0.0418% (inactive) | 
33 | CCOC(=O)c1ccc(C#Cc2ccc3c(c2)C(C)(C)CCS3)nc1 | -0.265% [at 46 µM] (inactive) | 
34 | Cc1ccc(Cl)c(Nc2ccccc2C(=O)O)c1Cl | -0.309% [at 46 µM] (inactive) | 
35 | CC1(C)[C@H](C(=O)O)N2C(=O)C[C@H]2S1(=O)=O | -0.594% [at 46 µM] (inactive) | 
36 | CO[C@]1(NC(=O)CSC(F)F)C(=O)N2C(C(=O)O)=C(CSc3nnnn3CCO)CO[C@H]21 | -0.496% [at 46 µM] (inactive) | 
37 | Nc1ccc(N=Nc2ccccc2)c(N)c1 | -0.998% (inactive) | 
38 | CCOC(=O)C1=C(C)NC(C)=C(C(=O)OC)C1c1cccc(Cl)c1Cl (stereo not given) | -0.169% [at 46 µM] (inactive) | 
39 | CCCC(C(=O)OCCN(CC)CC)(c1ccccc1)c1ccccc1 | -0.0461% [at 46 µM] (inactive) | 
40 | CCCC(=O)C(=O)O | 0.135% (inactive) | 
